# Measurements as given in PubChem BioAssay (EPA / NIEHS).
# Records with an inconclusive call do not appear. The source made the active and inactive calls. The calls were made as follows, unless noted: active = hit-call score of the fitted dose curve at least 0.9, where 1 is the maximum; inactive = score below 0.9.
# Key:
# [1] = biological target: Bile acid receptor (Homo sapiens) (UniProt Q96RI1); test: ATG_FXR_TRANS: Attagene TRANS-FACTORIAL HepG2 Assay for Farnesoid X Receptor (FXR) (AID 2282979; active = hit-call score of the fitted dose curve at least 0.9, where 1 is the maximum;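 also: hits raise reporter mRNA above DMSO so AC50 marks FXR activation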); conditions: HepG2 Attagene TRANS FXR-GAL4 reporter transcription
# Chain of Bile acid receptor (Homo sapiens) (Q96RI1 whole entry, looked up, the tested form may be a part): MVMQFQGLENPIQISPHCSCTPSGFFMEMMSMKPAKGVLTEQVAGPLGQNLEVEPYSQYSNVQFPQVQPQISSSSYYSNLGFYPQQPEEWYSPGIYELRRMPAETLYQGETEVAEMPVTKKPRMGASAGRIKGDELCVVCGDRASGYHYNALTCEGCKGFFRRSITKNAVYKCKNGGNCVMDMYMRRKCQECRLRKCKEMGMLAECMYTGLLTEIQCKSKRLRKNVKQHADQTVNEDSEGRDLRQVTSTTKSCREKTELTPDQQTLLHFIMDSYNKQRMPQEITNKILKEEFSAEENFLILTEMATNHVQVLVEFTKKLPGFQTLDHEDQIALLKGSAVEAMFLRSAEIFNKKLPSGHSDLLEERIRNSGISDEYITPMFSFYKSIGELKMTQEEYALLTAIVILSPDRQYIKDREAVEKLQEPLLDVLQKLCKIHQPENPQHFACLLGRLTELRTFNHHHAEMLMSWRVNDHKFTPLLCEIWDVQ
# In short: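 HepG2 cells transiently transfected with reporter constructs in which a chimeric FXR-GAL4 protein drives a GAL4-UAS reporter; 24 h compound exposure. Reporter mRNA measured by RT-PCR, FAM labelling, HpaI digestion and capillary electrophoresis; gain-of-signal versus DMSO.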
# [2] = biological target: Oxysterols receptor LXR-beta (Homo sapiens) (UniProt P55055); test: ATG_LXRb_TRANS: Attagene TRANS-FACTORIAL HepG2 Assay for human Liver X Receptor beta (LXRb) (AID 2282981; active = hit-call score of the fitted dose curve at least 0.9, where 1 is the maximum); conditions: HepG2 Attagene TRANS GAL4-LXRb reporter, mRNA
# Chain of Oxysterols receptor LXR-beta (Homo sapiens) (P55055 whole entry, looked up, the tested form may be a part): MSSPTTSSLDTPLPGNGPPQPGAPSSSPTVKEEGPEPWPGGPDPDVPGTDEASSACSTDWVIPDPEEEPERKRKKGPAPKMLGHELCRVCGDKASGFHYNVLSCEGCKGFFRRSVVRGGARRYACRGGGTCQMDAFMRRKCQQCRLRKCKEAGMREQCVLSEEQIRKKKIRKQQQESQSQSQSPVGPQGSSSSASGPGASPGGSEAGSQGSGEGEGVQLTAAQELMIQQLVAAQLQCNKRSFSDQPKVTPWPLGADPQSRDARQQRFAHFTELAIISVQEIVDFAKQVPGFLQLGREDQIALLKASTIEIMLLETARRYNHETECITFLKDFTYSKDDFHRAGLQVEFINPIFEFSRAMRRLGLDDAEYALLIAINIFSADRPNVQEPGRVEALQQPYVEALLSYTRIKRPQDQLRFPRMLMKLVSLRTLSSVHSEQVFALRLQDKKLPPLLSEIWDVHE
# In short: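 HepG2 cells transiently transfected with GAL4-UAS reporter units for chimeric NR-Gal4 proteins, dosed for 24 h. Reporter transcripts measured by RT-PCR and capillary electrophoresis; gain-of-signal fitting relative to DMSO.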
# [3] = biological target: Hepatocyte nuclear factor 4-alpha (Homo sapiens) (UniProt P41235); test: ATG_HNF4a_TRANS: Attagene TRANS-FACTORIAL HepG2 Assay for human Hepatocyte Nuclear Factor 4 alpha (HNF4a) (AID 2282982; active = hit-call score of the fitted dose curve at least 0.9, where 1 is the maximum); conditions: HepG2 HNF4a transactivation reporter, mRNA readout
# Chain of Hepatocyte nuclear factor 4-alpha (Homo sapiens) (P41235 whole entry, looked up, the tested form may be a part): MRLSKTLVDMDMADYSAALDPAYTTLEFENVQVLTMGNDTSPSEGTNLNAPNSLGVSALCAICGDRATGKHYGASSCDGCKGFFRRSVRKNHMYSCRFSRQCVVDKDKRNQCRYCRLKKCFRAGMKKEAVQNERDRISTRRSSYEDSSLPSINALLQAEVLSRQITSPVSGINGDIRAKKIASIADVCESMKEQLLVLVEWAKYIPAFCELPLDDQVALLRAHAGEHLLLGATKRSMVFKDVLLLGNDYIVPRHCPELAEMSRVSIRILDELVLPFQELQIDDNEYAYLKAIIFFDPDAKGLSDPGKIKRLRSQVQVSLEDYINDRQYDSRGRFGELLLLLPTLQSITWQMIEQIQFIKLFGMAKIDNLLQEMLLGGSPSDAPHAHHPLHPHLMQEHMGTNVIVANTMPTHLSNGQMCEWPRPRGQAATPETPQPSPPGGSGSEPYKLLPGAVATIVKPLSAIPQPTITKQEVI
# In short: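 HepG2 cells transiently transfected with HNF4a-Gal4 chimera and GAL4-UAS reporter units, dosed for 24 h. Reporter mRNA measured by RT-PCR, fluorescent primer extension and capillary electrophoresis; gain-of-signal fitted relative to DMSO.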
# [4] = biological target: Nuclear receptor subfamily 4 group A member 2 (Homo sapiens) (UniProt P43354); test: ATG_NURR1_TRANS: Attagene TRANS-FACTORIAL HepG2 Assay for human Nuclear Receptor Related Protein 1 (NURR1) (AID 2282985; active = hit-call score of the fitted dose curve at least 0.9, where 1 is the maximum); conditions: HepG2 Attagene TRANS reporter, mRNA readout
# Chain of Nuclear receptor subfamily 4 group A member 2 (Homo sapiens) (P43354 whole entry, looked up, the tested form may be a part): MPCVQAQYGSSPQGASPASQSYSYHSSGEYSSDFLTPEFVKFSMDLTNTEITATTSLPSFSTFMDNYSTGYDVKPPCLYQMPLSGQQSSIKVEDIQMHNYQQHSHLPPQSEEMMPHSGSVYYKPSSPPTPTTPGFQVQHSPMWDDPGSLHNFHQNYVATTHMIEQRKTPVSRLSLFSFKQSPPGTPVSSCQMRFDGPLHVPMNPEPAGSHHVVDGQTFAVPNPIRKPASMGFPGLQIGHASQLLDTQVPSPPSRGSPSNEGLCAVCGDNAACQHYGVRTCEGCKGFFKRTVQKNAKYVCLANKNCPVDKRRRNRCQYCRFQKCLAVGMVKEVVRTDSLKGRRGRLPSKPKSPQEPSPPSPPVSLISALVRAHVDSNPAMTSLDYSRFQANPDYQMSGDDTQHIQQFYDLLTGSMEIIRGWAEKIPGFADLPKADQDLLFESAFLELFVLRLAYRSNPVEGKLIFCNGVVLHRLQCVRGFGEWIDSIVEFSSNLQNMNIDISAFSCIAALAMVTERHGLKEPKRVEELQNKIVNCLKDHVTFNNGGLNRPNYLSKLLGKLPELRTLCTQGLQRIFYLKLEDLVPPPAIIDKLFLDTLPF
# In short: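 HepG2 cells transiently transfected with NURR1-Gal4 chimera and GAL4-UAS reporter units; after 24 hr compound exposure, reporter mRNA quantified by RT-PCR and capillary electrophoresis; gain of signal fitted against DMSO.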
# [5] = biological target: Transcriptional activator Myb (Homo sapiens) (UniProt P10242); test: ATG_Myb_CIS: Attagene CIS-FACTORIAL HepG2 Assay for human Myeloblastosis (Myb) Proto-Oncogene Transcription Factor (AID 2282986); conditions: HepG2 Attagene CIS-FACTORIAL Myb reporter transcription; actives raise or lower the signal
# Chain of Transcriptional activator Myb (Homo sapiens) (P10242 whole entry, looked up): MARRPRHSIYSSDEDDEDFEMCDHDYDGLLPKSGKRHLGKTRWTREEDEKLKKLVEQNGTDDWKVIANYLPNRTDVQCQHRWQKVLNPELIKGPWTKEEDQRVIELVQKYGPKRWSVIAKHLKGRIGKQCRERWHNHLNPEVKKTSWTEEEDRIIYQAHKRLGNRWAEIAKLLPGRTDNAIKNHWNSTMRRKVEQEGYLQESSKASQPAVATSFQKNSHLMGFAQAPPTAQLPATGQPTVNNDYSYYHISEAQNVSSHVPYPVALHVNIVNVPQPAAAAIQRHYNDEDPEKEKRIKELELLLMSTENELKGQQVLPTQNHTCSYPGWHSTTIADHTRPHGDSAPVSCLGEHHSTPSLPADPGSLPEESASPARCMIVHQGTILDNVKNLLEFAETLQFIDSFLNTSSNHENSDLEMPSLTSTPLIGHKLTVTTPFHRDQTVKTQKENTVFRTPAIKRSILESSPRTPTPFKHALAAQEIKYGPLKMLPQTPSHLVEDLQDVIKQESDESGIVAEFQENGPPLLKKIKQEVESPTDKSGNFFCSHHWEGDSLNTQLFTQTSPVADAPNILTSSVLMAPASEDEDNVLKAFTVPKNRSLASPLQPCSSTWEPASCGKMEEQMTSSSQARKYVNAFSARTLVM
# In short: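 In this HepG2 transient-transfection format, cis-regulated reporter mRNA is quantified 24 h post-dosing by RT-PCR with capillary electrophoresis, fitted bidirectionally to DMSO baseline.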
# [6] = biological target: Nuclear respiratory factor 1 (Homo sapiens) (UniProt Q16656); test: ATG_NRF1_CIS: Attagene CIS-FACTORIAL HepG2 Assay for human Nuclear Respiratory Factor 1 (NRF1) Orphan Gene (AID 2282987); conditions: HepG2 NRF1 cis-element reporter, Attagene multiplex; actives raise or lower the signal
# Chain of Nuclear respiratory factor 1 (Homo sapiens) (Q16656 whole entry, looked up): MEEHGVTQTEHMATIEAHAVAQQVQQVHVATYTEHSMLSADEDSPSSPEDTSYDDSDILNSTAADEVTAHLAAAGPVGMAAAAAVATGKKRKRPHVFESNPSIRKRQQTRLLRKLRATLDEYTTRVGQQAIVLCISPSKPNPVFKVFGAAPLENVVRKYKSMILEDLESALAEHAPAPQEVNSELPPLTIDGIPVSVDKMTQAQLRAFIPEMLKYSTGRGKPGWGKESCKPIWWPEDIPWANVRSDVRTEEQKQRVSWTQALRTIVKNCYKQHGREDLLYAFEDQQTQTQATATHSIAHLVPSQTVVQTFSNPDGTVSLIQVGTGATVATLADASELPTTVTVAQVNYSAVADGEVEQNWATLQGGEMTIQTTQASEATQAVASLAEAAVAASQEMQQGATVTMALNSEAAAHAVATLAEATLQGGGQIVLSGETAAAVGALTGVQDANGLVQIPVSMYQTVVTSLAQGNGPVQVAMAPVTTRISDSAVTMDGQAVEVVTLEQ
# In short: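 Using DMSO as baseline, gain- or loss-of-signal was fitted for reporter mRNA levels in HepG2 cells transiently transfected with cis-regulated reporter units. Samples were taken 24 h after dosing and read by RT-PCR with capillary electrophoresis.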
# [7] = ATG_NFI_CIS: Attagene CIS-FACTORIAL HepG2 Assay for human Nuclear Factor I (NFI) (AID 2282989); conditions: HepG2 cis-regulatory reporter, NFI response element transcription; actives raise or lower the signal
# In short: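 Endogenous TF activity in HepG2 cells transiently transfected with cis-element-driven multiplexed reporter units, read 24 h after dosing. Reporter mRNA quantified by RT-PCR, 6-FAM labelling, HpaI digestion and capillary electrophoresis; bidirectional fit versus DMSO.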
# [8] = biological target: Myc proto-oncogene protein (Homo sapiens) (UniProt P01106); test: ATG_Myc_CIS: Attagene CIS-FACTORIAL HepG2 Assay for human Myelocytomatosis (Myc) Proto-Oncogene Transcription Factor (AID 2282990); conditions: HepG2, Attagene cis-reporter transcription factor activity; actives raise or lower the signal
# Chain of Myc proto-oncogene protein (Homo sapiens) (P01106 whole entry, looked up, the tested form may be a part): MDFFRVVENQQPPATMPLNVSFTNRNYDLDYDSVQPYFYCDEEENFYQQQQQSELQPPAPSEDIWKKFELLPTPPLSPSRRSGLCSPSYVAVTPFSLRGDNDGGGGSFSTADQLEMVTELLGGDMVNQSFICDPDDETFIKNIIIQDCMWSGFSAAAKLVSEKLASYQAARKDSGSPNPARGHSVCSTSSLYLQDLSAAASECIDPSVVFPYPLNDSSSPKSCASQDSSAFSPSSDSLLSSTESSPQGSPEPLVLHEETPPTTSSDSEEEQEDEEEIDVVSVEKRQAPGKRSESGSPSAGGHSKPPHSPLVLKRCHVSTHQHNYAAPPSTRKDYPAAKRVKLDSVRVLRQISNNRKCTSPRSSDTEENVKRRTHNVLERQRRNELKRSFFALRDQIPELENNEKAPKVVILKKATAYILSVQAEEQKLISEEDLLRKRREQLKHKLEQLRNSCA
# In short: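 Fluorescence intensity of reporter-specific cDNA fragments, separated by capillary electrophoresis, gives the signal. Transfected HepG2 cells carrying cis-promoter reporter constructs are incubated with compound for 24 h; DMSO serves as baseline.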
# [9] = ATG_NF_kB_CIS: Attagene CIS-FACTORIAL HepG2 Assay for human Nuclear Factor Kappa B (NF-kB) (AID 2282991); conditions: HepG2 Attagene cis-factorial NF-kB reporter mRNA; actives raise or lower the signal
# In short: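 Endpoint from a 52-component multiplexed HepG2 reporter panel: cis-regulated transcription units transiently transfected, 24 h dosing, reporter mRNA quantified by RT-PCR and capillary electrophoresis, scored as increase or decrease against DMSO.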
# [10] = ATG_NRF2_ARE_CIS: Attagene CIS-FACTORIAL HepG2 Assay for human Nuclear Factor Erythroid 2 Related Factor 2 (NFR2) response to Antioxidant Response Elements (ARE) (AID 2282992); conditions: HepG2 Attagene ARE/NRF2 reporter, transcription factor activity; actives raise or lower the signal;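 as to AC50: reporter mRNA level measured by RT-PCR and capillary electrophoresis fluorescence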
# In short: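 Multiplexed reporter mRNA profiling in HepG2 after a 24 h chemical exposure. Curves fitted in both directions relative to DMSO negative control.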
# [11] = ATG_Oct_MLP_CIS: Attagene CIS-FACTORIAL HepG2 Assay for human Octamer-Binding Transcription Factor (Oct) (AID 2282993); conditions: HepG2 Attagene cis-factorial Oct reporter, mRNA; actives raise or lower the signal
# In short: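 HepG2 cells transiently transfected with cis-element-driven reporter transcription units (endogenous TF activity); 24 h compound exposure. Reporter mRNA quantified by RT-PCR, 6-FAM labelling, HpaI digestion and capillary electrophoresis; bidirectional fit versus DMSO baseline.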
# [12] = biological target: Cellular tumor antigen p53 (Homo sapiens) (UniProt P04637); test: ATG_p53_CIS: Attagene CIS-FACTORIAL HepG2 Assay for human p53 Transcription Factor (AID 2282994); conditions: HepG2 p53 cis-element reporter, Attagene mRNA; actives raise or lower the signal
# Chain of Cellular tumor antigen p53 (Homo sapiens) (P04637 whole entry, looked up): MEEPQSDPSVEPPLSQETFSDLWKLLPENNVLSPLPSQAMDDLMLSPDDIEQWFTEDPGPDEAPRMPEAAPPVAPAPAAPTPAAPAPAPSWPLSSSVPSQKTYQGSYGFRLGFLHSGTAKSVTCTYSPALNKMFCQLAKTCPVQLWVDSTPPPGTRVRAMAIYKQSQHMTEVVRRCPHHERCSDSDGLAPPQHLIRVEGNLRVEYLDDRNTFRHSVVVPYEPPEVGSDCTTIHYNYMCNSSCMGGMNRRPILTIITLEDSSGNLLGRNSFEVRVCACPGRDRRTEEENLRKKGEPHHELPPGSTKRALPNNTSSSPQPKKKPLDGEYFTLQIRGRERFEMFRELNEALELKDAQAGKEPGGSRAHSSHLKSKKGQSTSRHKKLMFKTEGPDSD
# In short: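 Multiplexed reporter mRNA assay in human HepG2 liver cells; cis-regulated units report endogenous factor activity. Values come from bidirectional curve fitting against DMSO negative control after 24 h treatment.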
# [13] = ATG_M_06_TRANS: Attagene TRANS-FACTORIAL HepG2 Assay for M06 Transcription Factor (Internal Marker) (AID 2282983; active = hit-call score of the fitted dose curve at least 0.9, where 1 is the maximum;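 also: reporter transcript level by RT-PCR then capillary electrophoresis fluorescence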); conditions: HepG2 Attagene TRANS M06 internal marker reporter
# In short: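 HepG2 cells transiently transfected with multiplexed GAL4-UAS reporter transcription units; after 24 h compound exposure, reporter mRNA measured by RT-PCR, FAM-labelled primer extension, HpaI digestion and capillary electrophoresis. Gain-of-signal fitted versus DMSO baseline; background control readout.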
# [14] = ATG_M_32_TRANS: Attagene TRANS-FACTORIAL HepG2 Assay for M32 Transcription Factor (Internal Marker) (AID 2282984; active = hit-call score of the fitted dose curve at least 0.9, where 1 is the maximum); conditions: HepG2 Attagene TRANS M32 internal marker reporter
# In short: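 HepG2 cells transiently transfected with GAL4-UAS reporter units, dosed for 24 hours. Reporter mRNA quantified by RT-PCR, 6-FAM labelling, HpaI digestion and capillary electrophoresis; internal-marker signal fitted upward relative to DMSO.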
# [15] = biological target: Glucocorticoid receptor (Homo sapiens) (UniProt P04150); test: ATG_GR_TRANS: Attagene TRANS-FACTORIAL HepG2 Assay for human Glucocorticoid Receptor (GR) (AID 2282978; active = hit-call score of the fitted dose curve at least 0.9, where 1 is the maximum;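 also: activators score as hits since higher reporter transcript over DMSO is fitted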); conditions: HepG2 Attagene TRANS GR reporter, mRNA transcription
# Chain of Glucocorticoid receptor (Homo sapiens) (P04150 whole entry, looked up, the tested form may be a part): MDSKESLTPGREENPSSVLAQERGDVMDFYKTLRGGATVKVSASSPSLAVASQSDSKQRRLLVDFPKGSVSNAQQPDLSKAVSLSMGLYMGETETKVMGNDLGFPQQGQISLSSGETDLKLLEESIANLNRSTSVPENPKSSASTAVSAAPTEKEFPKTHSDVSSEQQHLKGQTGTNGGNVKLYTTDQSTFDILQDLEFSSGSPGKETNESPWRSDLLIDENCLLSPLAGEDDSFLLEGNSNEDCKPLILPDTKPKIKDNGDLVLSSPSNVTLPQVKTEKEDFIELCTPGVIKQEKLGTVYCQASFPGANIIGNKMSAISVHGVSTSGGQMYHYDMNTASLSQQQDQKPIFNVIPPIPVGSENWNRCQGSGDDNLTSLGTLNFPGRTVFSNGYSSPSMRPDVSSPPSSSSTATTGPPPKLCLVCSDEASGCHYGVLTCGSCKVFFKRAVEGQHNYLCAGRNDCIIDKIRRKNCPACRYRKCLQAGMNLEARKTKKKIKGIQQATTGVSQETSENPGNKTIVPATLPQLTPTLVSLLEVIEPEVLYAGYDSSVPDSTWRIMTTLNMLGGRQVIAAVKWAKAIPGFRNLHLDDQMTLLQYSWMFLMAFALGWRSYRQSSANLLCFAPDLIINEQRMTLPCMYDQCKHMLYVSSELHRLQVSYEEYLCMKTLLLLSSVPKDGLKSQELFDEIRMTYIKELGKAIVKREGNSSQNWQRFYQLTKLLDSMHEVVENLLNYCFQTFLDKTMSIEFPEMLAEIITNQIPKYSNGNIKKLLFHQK
# In short: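 Exogenous NR-GAL4 fusion activity was assessed through induced GAL4-UAS reporter transcripts in transfected human HepG2 cells, quantified after 24 h by RT-PCR and fluorescent capillary electrophoresis with DMSO as baseline.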
# [16] = biological target: Oxysterols receptor LXR-alpha (Homo sapiens) (UniProt Q13133); test: ATG_LXRa_TRANS: Attagene TRANS-FACTORIAL HepG2 Assay for human Liver X Receptor alpha (LXRa) (AID 2282980; active = hit-call score of the fitted dose curve at least 0.9, where 1 is the maximum); conditions: HepG2 Attagene TRANS reporter, LXRa transactivation
# In short: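 HepG2 cells were transiently transfected with multiplexed reporter units driven by chimeric LXRa–GAL4 fusion proteins, then dosed for 24 h. Reporter mRNA was quantified by RT-PCR, fluorescent labelling and capillary electrophoresis; gain of signal fitted against DMSO baseline.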
# [17] = BSK_3C_uPAR: BioMAP Diversity Plus: 3C Assay for Urokinase-type plasminogen activator receptor (uPAR) Biomarker Activity (AID 2282998); conditions: BioMAP 3C HUVEC, uPAR biomarker ELISA; actives raise or lower the signal
# In short: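 Primary human umbilical vein endothelial cells, 3C system; surface uPAR measured by ELISA 24 h after dosing. Cytotoxicity via SRB total protein in parallel cultures; bidirectional fit against DMSO.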
# [18] = BSK_3C_VCAM1: BioMAP Diversity Plus: 3C Assay for Vascular cell adhesion molecule 1 (VCAM1) Biomarker Activity (AID 2282999); conditions: BioMAP 3C HUVEC, VCAM1 ELISA, cytokine-stimulated; actives raise or lower the signal
# In short: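 Human umbilical vein endothelial cells (3C system), biomarker read by ELISA 24 h after dosing; bidirectional fit against DMSO baseline. Cytotoxicity tracked by SRB total-protein staining in parallel cultures at biomarker time.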
structure (smiles),measurement,setting,value
COc1ccc(N)c(C)c1,outcome,[1],inactive
same,outcome,[2],inactive
same,outcome,[3],inactive
same,outcome,[4],inactive
same,outcome,[5],inactive
same,outcome,[6],inactive
same,outcome,[7],inactive
same,outcome,[8],inactive
same,outcome,[9],inactive
same,AC50,[10],46.3 µM (active)
same,outcome,[11],inactive
[Cl][Dy]([Cl])[Cl],outcome,[1],inactive
same,outcome,[2],inactive
same,outcome,[3],inactive
same,outcome,[5],inactive
same,outcome,[6],inactive
same,outcome,[7],inactive
same,outcome,[8],inactive
same,outcome,[9],inactive
same,outcome,[10],inactive
same,outcome,[11],inactive
same,outcome,[12],inactive
CCCCOCCOC(=O)c1ccccc1C(=O)OCCOCCCC,outcome,[1],inactive
same,outcome,[2],inactive
same,outcome,[13],inactive
same,outcome,[14],inactive
same,outcome,[5],inactive
same,outcome,[6],inactive
same,outcome,[7],inactive
same,outcome,[8],inactive
same,AC50,[10],37.7 µM (active)
same,outcome,[11],inactive
same,outcome,[12],inactive
COc1ccc(OC)cc1,outcome,[15],inactive
same,outcome,[3],inactive
same,outcome,[5],inactive
same,outcome,[6],inactive
same,outcome,[7],inactive
same,outcome,[8],inactive
same,outcome,[9],inactive
same,outcome,[10],inactive
same,outcome,[11],inactive
same,outcome,[12],inactive
CC(CO)(CO)[N+](=O)[O-],outcome,[1],inactive
same,outcome,[16],inactive
same,outcome,[14],inactive
same,outcome,[5],inactive
same,outcome,[6],inactive
same,outcome,[7],inactive
same,outcome,[8],inactive
same,outcome,[10],inactive
same,outcome,[11],inactive
CCCCOCCOCCO,outcome,[15],inactive
same,outcome,[13],inactive
same,outcome,[14],inactive
same,outcome,[4],inactive
same,outcome,[5],inactive
same,outcome,[6],inactive
same,outcome,[7],inactive
same,outcome,[8],inactive
same,outcome,[9],inactive
same,outcome,[10],inactive
same,outcome,[11],inactive
same,outcome,[12],inactive
same,outcome,[17],inactive
same,outcome,[18],inactive
CC12CCC(C1)C(C)(C)C2O (stereo unspecified),outcome,[1],inactive
same,outcome,[2],inactive
same,outcome,[13],inactive
same,outcome,[4],inactive
same,outcome,[5],inactive
same,outcome,[6],inactive
same,outcome,[7],inactive
same,outcome,[8],inactive
same,outcome,[9],inactive
same,outcome,[10],inactive
same,outcome,[11],inactive
same,outcome,[12],inactive
CC(=O)C1=C(C)[C@@H]2C[C@@]3(C1)[C@H](C)CC[C@H]3C2(C)C,outcome,[1],inactive
same,outcome,[14],inactive
same,outcome,[4],inactive
same,outcome,[5],inactive
same,outcome,[6],inactive
same,AC50,[7],137 µM (active)
same,outcome,[8],inactive
same,AC50,[10],70.1 µM (active)
same,outcome,[11],inactive
same,AC50,[12],100 µM (active)
O=c1cc[nH]cc1,outcome,[1],inactive
same,outcome,[3],inactive
same,outcome,[13],inactive
same,outcome,[14],inactive
same,outcome,[4],inactive
same,outcome,[5],inactive
same,outcome,[6],inactive
same,outcome,[7],inactive
same,outcome,[8],inactive
same,outcome,[9],inactive
same,outcome,[10],inactive
same,outcome,[11],inactive
same,outcome,[12],inactive
